Measured values as given in the supplement of paper PMC3484114.
± gives the standard deviation.

test system: OVCAR-3-derived ovarian cancer stem-like cells (spheroids); assay: cell growth relative to untreated control; higher = more growth (less inhibition); settings: 2.29 µM; 96 h
Procedure, shortened: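 After trypsin dissociation, OVCAR-3 spheroid-derived stem-like cells were placed in ultra-low attachment 96-well plates at 50,000 cells/mL in stem cell medium and preincubated for 24 h. Treatment at 2.29 uM followed for 96 h at 37°C, 5% CO2, with 4 replicate wells per compound. A 4 h TOX8 resazurin fluorescence read (ex 560/em 590 nm) gave viability, from which percent growth relative to untreated wells was derived after blank subtraction and Grubbs outlier removal.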

| SMILES | cell growth [%] |
| --- | --- |
| Nc1ncnc2c1ncn2[C@@H]1O[C@H](CO)C[C@H]1O | 89.8 ± 18 |
| CC(CN1CC(=O)NC(=O)C1)N1CC(=O)NC(=O)C1 (centres undefined) | 221 ± 43 |
| Nc1nc(=S)c2ncn([C@@H]3C[C@H](O)[C@@H](CO)O3)c2[nH]1 | 110 ± 13 |
| OCCNCCN1CCN(CCCN2c3ccccc3Sc3ccc(C(F)(F)F)cc32)CC1 | 126 ± 42 |
| Fc1cccc(Cl)c1C1SCc2nc3ccccc3n21 (centres undefined) | 22.8 ± 9.7 |
| CC[C@H](C)C(=O)O[C@H]1CCC=C2C=C[C@H](C)[C@H](CC[C@@H]3C[C@@H](O)CC(=O)O3)[C@H]21 | 135 ± 25 |
| COc1ccc2cccc(C(=N)c3ccc(C)c4c3CCC4)c2c1 | 95.3 ± 25 |
| Cc1ccc(S(=O)(=O)ON=C2CC(c3ccccc3)N(C)C(c3ccccc3)C2)cc1 (centres undefined) | 96.7 ± 22 |
| COc1cc(/C=C/C(=O)CC(=O)/C=C/c2ccc(O)c(OC)c2)ccc1O | 89 ± 24 |
| CCN(CC)CC(C)(C)C(=O)/C=C/c1ccc(C)cc1 | 80.7 ± 22 |
| O=C(OCC12CC3CC(CC(C3)C1)C2)c1ccc(NCc2cc(O)ccc2O)cc1 | 159 ± 28 |
| COc1ccc2c(c1)CCc1c-2n[nH]c1-c1[nH]nc2c1CCc1cc(OC)ccc1-2 | 87.5 ± 18 |
| Cc1c(Cl)ccc2c1NC(=O)C2(O)C(C(=O)c1ccccc1)c1ccccc1 (centres undefined) | 107 ± 48 |
| Cc1ccc(C2NC(=O)c3ccccc3N2)s1 (centres undefined) | 60.4 ± 16 |
| COC1CC(C)C(OC)c2cc(O)cc(c2O)NC(=O)/C(C)=C/C=C\C(C)C(OC(N)=O)/C(C)=C/C(C)C1OC (centres undefined) | 29 ± 4.8 |
| CC(C)(C)N(Cc1ccc2c(c1)OCO2)C(=O)/C=C\[S+]([O-])c1ccccc1 (centres undefined) | 41.6 ± 10 |
| Nc1ccc(N)c2c1C(=O)c1ccccc1C2=O | 97.9 ± 12 |
| NCCCNCCCCNCCCN | 141 ± 34 |
| O=C(NC(=O)c1c(Cl)nc2sccn12)Nc1ccc(Cl)cc1 | 136 ± 25 |
| CC(C)C1=C(O)C2=C(C(=O)C1=O)C1(C)CCCC(C)(C)C1CC2O (centres undefined) | 134 ± 36 |

| SMILES | cell growth [%] |
| --- | --- |
| CCC1CN2CCc3cc(OC)c(OC)cc3C2CC1CC1c2cc(OC)c(OC)cc2CCN1C(=O)C(Cc1c[nH]c2ccccc12)NC(=O)OC(C)(C)C (centres undefined) | 94 ± 23 |
| CCOC(=O)Cc1c(C)c2cc(C(=O)c3ccccc3)c(O)cc2oc1=O | 98 ± 18 |
| O=C1C(=O)c2ccccc2C(O)=C1CCCc1ccc(Oc2ccccc2)cc1 | 87.1 ± 37 |
| CCOC(=O)Cc1cc(=O)oc2cc(O)ccc12 | 80.4 ± 11 |
| CN(C)c1ccc(C=c2c3ccccc3n3c2cc(-c2ccc(Cl)cc2)[n+]3C)cc1 | 39.7 ± 12 |
| COc1cc(/C=C(\OC(C)=O)c2ccc3c(c2)OCO3)cc(OC)c1OC | 162 ± 58 |
| O=C1C(Cl)=C(N2CCN(C3=C(Cl)C(=O)c4ccccc4C3=O)CC2)C(=O)c2ccccc21 | 52.1 ± 17 |
| CCCCCCCC/C=C\CCCCCCCC(=O)O | 124 ± 36 |
| CC1OC1C(=O)C1(O)C(C)C(O)C23OC2(C(O)c2c(O)cccc2C3=O)C1O (centres undefined) | 23.6 ± 6.9 |
| O=C(c1nc2ccc(Cl)cc2[nH]c1=O)C(O)c1ccc2c(c1)OCO2 (centres undefined) | 109 ± 61 |
| CC(C)=CCC1=C(O)c2ccccc2C(=O)C1=O | 109 ± 28 |
| OCC1OC(n2cnc3c(SCc4ccccc4)ncnc32)C(O)C1O (centres undefined) | 118 ± 33 |
| NC1(C(=O)O)CCCC1 | 84.9 ± 15 |
| CCOC(=O)c1sc2[n+](c1C)C(=O)/C(=C/c1ccc([N+](=O)[O-])cc1)S2 | 94.2 ± 27 |
| COc1cc(O)c2c(c1)C(=O)c1cc3c(c(O)c1C2=O)C(OC1OC(C)C(O)C(O)C1OC)C(OC)C(C)(O)C3=O (centres undefined) | 17.1 ± 7.5 |
| Cc1c2ccncc2cc2c1[nH]c1ccccc12 | 101 ± 20 |
| CCn1c(O)c(C=Nc2ccccc2)s/c1=N/Nc1ncc(CC(=O)Nc2ccccc2C)s1 | 95.9 ± 16 |
| COc1cc(C(C)c2cc3c(cc2OCCO)OCO3)cc(OC)c1OC (centres undefined) | 24.7 ± 6.7 |
| Nc1nc(N)c2cc(Sc3cccc(C(F)(F)F)c3)ccc2n1 | 94.4 ± 24 |
